Measurements taken from PubChem BioAssay AID1645882 (National Center for Advancing Translational Sciences (NCATS), 2021).
Values joined by “and” are separate entries in the source; they are usually repeats but may differ in a detail not shown here. Equal entries are not always repeated. The campaign covered roughly 16,000 compounds. About 120 (0.75%) were called active. A call without a number means that no potency is given here. Another 4% or so got no clear call; they are omitted. This is one part of a sample in which actives are shown more often than they occur. The call rests on the fitted dose curve; in most records, active means well fitted inhibition curve with a large enough effect; inconclusive means small, poorly fitted or top-dose-only effect; inactive means no such curve, though single readings can be large or run the other way. Some compounds were tested as several samples or in several runs, with calls that do not always agree.

Target: Rap guanine nucleotide exchange factor 3 (Homo sapiens) (UniProt O95398)
Sequence (O95398 whole entry, looked up): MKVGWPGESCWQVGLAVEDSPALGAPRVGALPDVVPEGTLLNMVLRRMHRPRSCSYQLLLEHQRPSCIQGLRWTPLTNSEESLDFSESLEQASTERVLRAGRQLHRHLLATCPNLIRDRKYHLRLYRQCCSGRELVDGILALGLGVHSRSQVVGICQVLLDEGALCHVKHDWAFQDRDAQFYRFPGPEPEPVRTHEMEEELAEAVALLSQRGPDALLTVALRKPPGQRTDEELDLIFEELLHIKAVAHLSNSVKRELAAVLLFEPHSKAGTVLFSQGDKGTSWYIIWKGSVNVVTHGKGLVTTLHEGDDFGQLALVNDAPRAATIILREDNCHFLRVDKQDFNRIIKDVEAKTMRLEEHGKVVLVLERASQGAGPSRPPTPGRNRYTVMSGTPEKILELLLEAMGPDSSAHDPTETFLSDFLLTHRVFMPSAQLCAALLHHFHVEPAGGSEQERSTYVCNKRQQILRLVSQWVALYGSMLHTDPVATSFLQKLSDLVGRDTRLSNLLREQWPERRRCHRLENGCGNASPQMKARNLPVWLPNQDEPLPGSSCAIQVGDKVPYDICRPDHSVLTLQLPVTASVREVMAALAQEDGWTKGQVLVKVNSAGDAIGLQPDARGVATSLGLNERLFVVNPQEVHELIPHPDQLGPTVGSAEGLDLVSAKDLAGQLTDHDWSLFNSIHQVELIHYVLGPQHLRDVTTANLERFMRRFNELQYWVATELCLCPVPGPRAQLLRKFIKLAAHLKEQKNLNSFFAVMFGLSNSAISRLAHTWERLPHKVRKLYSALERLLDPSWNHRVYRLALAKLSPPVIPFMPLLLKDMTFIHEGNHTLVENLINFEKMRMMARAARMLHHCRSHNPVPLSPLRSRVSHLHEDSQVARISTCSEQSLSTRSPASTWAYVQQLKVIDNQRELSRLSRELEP
Assay: Validation qHTS for antagonist of cAMP-regulated guanine nucleotide exchange factor 3 (EPAC1); further: nearly all actives have a fitted effect of over 75% in size
Conditions: EPAC1 Rap1B-BODIPY-GDP exchange, fluorescence; series mostly up to 150 µM
How it was run: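 EPAC1 (100 nM) mixed with 250 nM RAP1B-BODIPY-GDP and 50 uM GDP; compounds in concentration series, 5 min at room temperature. Fluorescence (ex 480/em 540 nm) read every 5 min for 30 min; normalized to ATA control and DMSO.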
Potency means the concentration at half of the fitted maximal effect.

SMILES | Potency | activity change, negative = inhibition
Cc1cc(O)c(C=O)c(O)c1C(=O)O | inactive | –
O=C(Nc1ccccc1)O[C@@H]1C[C@H]2CCCC(=O)N3CC[C@@H](C1)[C@@H]23 | inactive | –
CC(=O)Oc1cc(OC(C)=O)c2c(c1)OC(c1ccc(OC(C)=O)c(OC(C)=O)c1)C(OC(C)=O)C2 (stereo not given) | inactive | –
O=C(O)c1c2ccccc2cc2ccccc12 | inactive | –
O=c1cc(-c2ccc(O)c(O)c2)oc2cc(OC3OC(CO)C(O)C(O)C3O)cc(O)c12 (stereo not given) | 39.8 µM (active) | –
CCC(=O)c1c(O)cc(O)cc1O | inactive | –
N#C/C(=C\c1c[nH]c2ccccc12)C(=O)c1ccc(O)c(O)c1 | inactive | –
Fc1ccc(Nc2ccnc(-c3ccc4c(c3)OCO4)n2)cc1 | inactive | –
Cc1cc(-c2ccnc(-n3ncc(C(=O)NCCc4cccnc4)c3C)n2)c(C)s1 | inactive | –
CCCCCCCCCCCCC(C(=O)O)C(C)C(=O)O (stereo not given) | inactive | –
Cc1ccccc1C(=O)NC(C)c1nnc2n1CCN(Cc1ccc(F)cc1)CC2 (stereo not given) | inactive | –
CCCCc1oc2ccccc2c1C(=O)c1cc(I)c(OCCN(CC)CC)c(I)c1 | inactive | –
CCC1C(=O)NCCN1Cc1ccc2c(c1)CN(Cc1cc(OC)ccc1OC)CCO2 (stereo not given) | inactive | –
Oc1ccc(Cl)cc1Sc1cc(Cl)ccc1O | inactive | –
Cc1ccc(C(=O)Nc2ccc(S(=O)(=O)O)c3cc(S(=O)(=O)O)cc(S(=O)(=O)O)c23)cc1NC(=O)c1cccc(NC(=O)Nc2cccc(C(=O)Nc3cc(C(=O)Nc4ccc(S(=O)(=O)O)c5cc(S(=O)(=O)O)cc(S(=O)(=O)O)c45)ccc3C)c2)c1 | inactive | –
CCCC(=O)c1cc(O)c(O)cc1O | 63.1 µM (active) | –
O=C(Nc1nccs1)[C@@H]1CC=C[C@@H]2CCN(Cc3ccccc3)C(=O)[C@@H]21 | inactive | –
CCOc1cc(OCC)c(C(=O)CCC(=O)O)cc1OCC | inactive | –
Cc1coc2c1C(=O)C(=O)c1c-2ccc2c1CCCC2(C)C | inactive | –
O=C(c1cnccn1)N1CCC2(CCCN(Cc3nccs3)C2)CC1 | inactive | –
Cc1cccc(CN2CCc3nnc(C(C)NC(=O)C4CCOCC4)n3CC2)c1 (stereo not given) | inactive | –
COc1cc(OC)c(/C=C/c2ccc3ccccc3n2)c(OC)c1 | inactive | –
COc1ccccc1C1CN(CCNC(=O)c2cscn2)Cc2ccccc2O1 (stereo not given) | inactive | –

SMILES | Potency | activity change, negative = inhibition
O=C(Nc1ccc(/C=C/c2ccc(NC(=O)c3cc(S(=O)(=O)O)c4cccnc4c3O)cc2S(=O)(=O)O)c(S(=O)(=O)O)c1)c1cc(S(=O)(=O)O)c2cccnc2c1O | 44.7 µM (active) | –
O=c1cc(-c2ccc(O)cc2)oc2cc(O)cc(O)c12 | inactive | –
CC(=O)N[C@@H](CSC/C=C(\C)CCC=C(C)C)C(=O)O | inactive | –
COC(=O)c1ccc(CN2CCOc3ccc(C(O)c4cccnc4)cc3C2)cc1 (stereo not given) | inactive | –
N#C/C(=C\c1ccc(O)c(O)c1)C(=O)NCCCc1ccccc1 | 63.1 µM (active) and inactive | –
Cc1cc(C)cc(C(=O)N(C)[C@H](Cc2ccc(-c3ccccc3)cc2)C(=O)N[C@@H](Cc2c[nH]c3ccccc23)C(=O)O)c1 | 112 µM (active) | –
Cc1c(C(=O)N(C)C(C)C)sc2ncnc(NCCCN3CCOCC3)c12 | inactive | –
CCc1cccc2c(C(O)c3c[nH]c4ccccc34)c[nH]c12 (stereo not given) | inactive | –
O=c1c(O)c(-c2ccc(O)cc2)oc2cc(O)cc(O)c12 | inactive | –
Nc1c(S(=O)(=O)O)cc(Nc2ccc(Nc3nc(Cl)nc(Nc4ccc(S(=O)(=O)O)cc4)n3)c(S(=O)(=O)O)c2)c2c1C(=O)c1ccccc1C2=O | 22.4 µM (active) | –
N[C@@H](Cc1ccc(O)c(O)c1)C(=O)O | inactive | –
Oc1ccc(C2Oc3cc(O)cc(O)c3CC2O)cc1 (stereo not given) | inactive | –
N#C/C(=C\c1ccc(O)c(O)c1)C(=O)NCCCCc1ccccc1 | 100 µM (active) | –
O=C(O)CCCc1ccccc1 | inactive | –
Nc1nc2c(c(=O)[nH]1)N(C=O)C(CNc1ccc(C(=O)NC(CCC(=O)O)C(=O)O)cc1)CN2 (stereo not given) | inactive | –
CC(N)C(=O)OC(C)(C)Cc1ccc(Cl)cc1 (stereo not given) | inactive | –
O=C(OC1Cc2c(O)cc(O)cc2OC1c1cc(O)c(O)c(O)c1-c1c(C2Oc3cc(O)cc(O)c3CC2OC(=O)c2cc(O)c(O)c(O)c2)cc(O)c(O)c1O)c1cc(O)c(O)c(O)c1 (stereo not given) | 63.1 µM (active) | –
CCCc1c(OCCCOc2ccc(OCC(=O)O)cc2)ccc(C(C)=O)c1O | inactive | –
C[N+](C)(CCCCCC[N+](C)(C)C1c2ccccc2-c2ccccc21)C1c2ccccc2-c2ccccc21 | inactive | –
Oc1cc(O)c2c(c1)OC(c1cc(O)c(O)c(O)c1)C(O)C2 (stereo not given) | inactive | –
COc1ccc(-c2nc3cnc(Nc4cccc(OC)c4)nc3n(Cc3cccs3)c2=O)cc1 | 100 µM (active) | –
Oc1cc(O)c2c(c1)O[C@H](c1ccc(O)c(O)c1)[C@@H](O)C2 | inactive | –
CSc1nc(C(=O)NCc2nc(-c3cccc(NC(=O)c4ccc(C)s4)c3)oc2C)cs1 | inactive | –

SMILES | Potency | activity change, negative = inhibition
C(=C\c1ccncc1)/c1ccccc1 | inactive | –
COC(=O)[C@@H]1[C@@H]2C[C@H]3c4[nH]c5ccccc5c4CCN3C[C@@H]2CC[C@@H]1O | inactive | –
Cc1ccc2c(Cl)cc(Cl)c(O)c2n1 | inactive | –
Cc1cc(C(C#N)c2ccc(Cl)cc2)c(Cl)cc1NC(=O)c1cc(I)cc(I)c1O (stereo not given) | 50.1 µM (active) | –
O=S(=O)(O)c1cc(N=C=S)ccc1/C=C/c1ccc(N=C=S)cc1S(=O)(=O)O | 35.5 µM (active) | –
CC(C)CCCC(C)C1CCC2C3CC=C4CC(=O)CC[C@@]4(C)C3CC[C@@]12C (stereo not given in full) | inactive | –
CCc1ccc(CCOc2ccc(CC3SC(=O)NC3=O)cc2)nc1 (stereo not given) | inactive | –
CCCCCCCCCCCCCCCCC(C(=O)O)C(O)(CC(=O)O)C(=O)O (stereo not given) | 35.5 µM (active) | –
COc1ccc(C2Sc3ccccc3N(CCN(C)C)C(=O)[C@@H]2OC(C)=O)cc1 (stereo not given in full) | inactive | –
COc1ccc(CNc2nc(-c3ccccc3OC)nc3ccccc23)c(OC)c1 | inactive | –
O=c1c(O)c(-c2cc(O)c(O)c(O)c2)oc2cc(O)cc(O)c12 | 35.5 µM (active) and 39.8 µM (active) and inactive | –
Oc1ccc2c(c1)OC(c1ccc(O)c(O)c1)C(O)C2 (stereo not given) | inactive | –
CCCc1c(OCCCOc2ccc(OCC(=O)O)cc2)ccc(CC=O)c1O | 100 µM (active) | –
O=C(c1n[nH]c2c1CCCC2)N1CCOc2ccc(C(O)C3CCCCC3)cc2C1 (stereo not given) | inactive | –
CCN1CCN(C(=O)c2sc3ncnc(NCC4CCCO4)c3c2C)CC1 (stereo not given) | inactive | –
N[C@H](C(=O)O)c1cc(O)cc(O)c1 | inactive | –
Nc1ncnc2c1nc(Sc1ccc(Cl)cc1)n2[C@H]1OC2COP(=O)(O)O[C@@H]2C1O (stereo not given in full) | 0.316 µM (active) | –
OCCN1CCN(CCCN2c3ccccc3Sc3ccc(Cl)cc32)CC1 | inactive | –
COc1ccc(CN2CCC(n3cc(C(=O)N4CCCC4)nn3)CC2)c(OC)c1C | inactive | –
O=C(O)c1cc(-c2ccccc2)nc2ccccc12 | inactive | –
Cc1cc2c(C(C)C)c(O)c(O)c(C=O)c2c(O)c1-c1c(C)cc2c(C(C)C)c(O)c(O)c(C=O)c2c1O | 50.1 µM (active) and 39.8 µM (active) and 79.4 µM (active) | –
COc1ccc(SC[C@H](C)CN2CC[C@H](C(C)(C)C)CCC2=O)cc1 | inactive | –
CN(C)c1ccc(/C=C/c2ccnc3ccc4ccccc4c23)cc1 | 100 µM (active) | –

SMILES | Potency | activity change, negative = inhibition
CC(C)C(N)C(=O)NC(Cc1c[nH]c2ccccc12)C(=O)O (stereo not given) | inactive | –
Cc1ccc(S(=O)(=O)O)cc1C | inactive | –
CC(C)C[C@@H](CO)N1CCN(Cc2ccccc2)CCC1=O | inactive | –
O=C(Nc1ccc(S(=O)(=O)N2CCOCC2)cc1)c1cc(Cl)ccc1NS(=O)(=O)c1ccc(Cl)s1 | 112 µM (active) | –
Nc1ccc(O)cc1 | – | -22.7% [at 320 µM] (inactive)
O=c1cc(-c2ccc(O)c(O)c2)oc2cc(O)cc(O)c12 | 50.1 µM (active) and 39.8 µM (active) | –
Oc1ccc(CCNCCCCCCNCCc2ccccc2)cc1O | inactive | –
N#C/C(=C\c1ccc(O)c(O)c1)C(=O)NCCc1ccccc1 | inactive | –
Cc1cccc(CNc2ccnc(-c3ccccc3Cl)n2)c1 | inactive | –
CCCCCCCCCCCCCCCC[N+](C)(C)Cc1ccccc1 | 112 µM (active) | –
NC(C(=O)O)c1cc(O)cc(O)c1 (stereo not given) | inactive | –
CN(C)/N=N/c1nc[nH]c1C(N)=O | inactive | –
COc1ccccc1CNc1nc(-c2ccc(N(C)C)cc2)nc2ccccc12 | inactive | –
CN(C)C(=O)CCSC(SCCC(=O)O)c1cccc(/C=C/c2ccc3ccc(Cl)cc3n2)c1 (stereo not given) | inactive | –
Cc1c(C)c2c(c(C)c1O)CC[C@@](C)(CCC[C@H](C)CCC[C@H](C)CCCC(C)C)O2 | inactive | –
COCCn1c(=O)c(-c2cc(F)cc(F)c2)nc2cnc(Oc3ccc(OC)cc3)nc21 | inactive | –
O=c1c(O)c(-c2ccc(O)cc2O)oc2cc(O)cc(O)c12 | inactive | –
Cc1ncc2c(c1CNC(=O)c1ccc3c(c1)OCO3)CCN(C(=O)c1cccc(-n3cccn3)c1)C2 | inactive | –
CC(C)c1ccc2c(c1)CC[C@@H]1[C@@](C)(CN)CCC[C@]21C | inactive | –
CN1CCN(c2ncc3nc(-c4ccccc4)c(=O)n(CCC#N)c3n2)CC1 | inactive | –
CCOc1nc2cccc(C(=O)OC(C)OC(=O)OC3CCCCC3)c2n1Cc1ccc(-c2ccccc2-c2nn[nH]n2)cc1 (stereo not given) | 89.1 µM (active) | –
